Test [1] relates to RAW-Dual. The test is described as follows: NF-kB SEAP reporter activity, fold change vs agonist alone; higher = enhanced NF-kB activity. The essentials: (§1)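 After 50 nL of library stock was delivered by pin tool to RAW-Dual macrophages (50,000 cells/well, DMEM, 384-well plates), a PRR agonist was added 1 h later and the plates were kept at 37 °C, 5% CO2. Twenty hours later, IRF was read from supernatant by QuantiLuc luminescence and NF-κB by QuantiBlue absorbance at 620 nm. Reporter activity is stated as fold change over agonist-alone wells. Wells with IncuCyte confluency under 70% of agonist controls in both mask sets were counted as cytotoxic.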

In test [2] the test system is RAW-Dual. The test is described as follows: NF-kB SEAP reporter activity, fold change vs agonist alone; cytotoxicity flag (confluency mask): not cytotoxic; higher = enhanced NF-kB activity. The essentials: as §1
Test [3] relates to RAW-Dual. The test is described as follows: NF-kB SEAP reporter activity, fold change vs agonist alone; cytotoxicity flag (confluency mask): cytotoxic (confluency <70% of control); higher = enhanced NF-kB activity. The method, boiled down:
as §1

The mark [4] stands for this setting: library stock concentration (final ~1000-fold dilution): 10 mM, cytotoxicity flag (confluency mask): not cytotoxic, agonist: Imiquimod (TLR7) […].
Where [5] appears, read: library stock concentration (final ~1000-fold dilution): 10 mM, cytotoxicity flag (confluency mask): not cytotoxic, agonist: MPLA (TLR4) […].
[6] abbreviates: agonist: ODN 1826 (TLR9) 0.5 ug/mL.
Setting [7] is: agonist: Pam2CSK4 (TLR2/6) 0.1 ug/mL.
The mark [8] stands for this setting: agonist: Pam3CSK4 (TLR2/1) 0.1 ug/mL.
Setting [9] is: library stock concentration (final ~1000-fold dilution): 10 mM, cytotoxicity flag (confluency mask): cytotoxic (confluency <70% of control), agonist: Imiquimod (TLR7) […].
Where [10] appears, read: library stock concentration (final ~1000-fold dilution): 10 mM, cytotoxicity flag (confluency mask): cytotoxic (confluency <70% of control), agonist: MPLA (TLR4) […].
[11] abbreviates: library stock concentration (final ~1000-fold dilution): 10 mM water, cytotoxicity flag (confluency mask): not cytotoxic, agonist: MPLA (TLR4) […].

Each structure is given as a SMILES string. In all, about 2,900 compounds were measured (“NF-kB SEAP reporter activity, fold change vs agonist alone”: median about 0.99, highest 2% from about 2.6 on). The entries come from a sample that favours the highest values as a whole.

As to `Nc1nc(-c2ccco2)c2cnn(Cc3ccccc3F)c2n1`, the “NF-kB SEAP reporter activity” value with RAW-Dual [1] (setting [4]) is 1.05; in the test with RAW-Dual [1] (setting [5]) it was 1.22.

As to `Nc1nc(-c2ccco2)c2cnn(Cc3ccccc3F)c2n1` (library stock concentration (final ~1000-fold dilution): 10 mM), the “NF-kB SEAP reporter activity” value in the test with RAW-Dual [2] (agonist: LPS (TLR4) 0.1 ug/mL) stood at 1.11; in the test on RAW-Dual [2] (setting [6]), 1.1; with RAW-Dual [2] (setting [7]) it was 1.03; in the test on RAW-Dual [2] (setting [8]) it was 1.08.

Turning to `NS(=O)(=O)c1ccc(NC(=S)N2CCN(C/C=C/c3ccccc3)CC2)cc1` (library stock concentration (final ~1000-fold dilution): 10 mM), the “NF-kB SEAP reporter activity” value in the test on RAW-Dual [2] (agonist: LPS (TLR4) 0.1 ug/mL) turned out to be 1.42; in the test on RAW-Dual [2] (setting [6]), 1.17; with RAW-Dual [2] (setting [7]), 0.787; with RAW-Dual [2] (setting [8]) it was 0.825.

In the case of `NS(=O)(=O)c1ccc(NC(=S)N2CCN(C/C=C/c3ccccc3)CC2)cc1`, the “NF-kB SEAP reporter activity” value turned out to be 1.02 in the test with RAW-Dual [1] (setting [4]) and 1.1 in the test with RAW-Dual [1] (setting [5]).

Consider `Cl.OCCNCc1ccc(OCc2ccc(F)cc2)c(OCc2ccc(F)cc2)c1`, for which the “NF-kB SEAP reporter activity” value with RAW-Dual [1] (setting [9]) was determined as 1.41; in the test on RAW-Dual [1] (setting [10]), 1.5.

For `Cl.OCCNCc1ccc(OCc2ccc(F)cc2)c(OCc2ccc(F)cc2)c1` (library stock concentration (final ~1000-fold dilution): 10 mM), the “NF-kB SEAP reporter activity” value came out at 0.702 in the test on RAW-Dual [3] (agonist: LPS (TLR4) 0.1 ug/mL), 0.629 with RAW-Dual [3] (setting [6]), 0.301 in the test on RAW-Dual [3] (setting [7]) and 0.354 with RAW-Dual [3] (setting [8]).

Turning to `Cl.N=C(N)NCCCCC(N)C(=O)O` (centres undefined), the “NF-kB SEAP reporter activity” value in the test with RAW-Dual [1] (setting [11]) amounted to 1.08.

With `Cl.N=C(N)NCCCCC(N)C(=O)O` (centres undefined) (library stock concentration (final ~1000-fold dilution): 10 mM water), the “NF-kB SEAP reporter activity” value is 1.17 in the test with RAW-Dual [2] (agonist: LPS (TLR4) 0.1 ug/mL), 1.12 in the test with RAW-Dual [2] (setting [6]), 1.21 in the test on RAW-Dual [2] (setting [7]) and 0.923 in the test on RAW-Dual [2] (setting [8]).

On to `CCCCNc1ncc2c(-c3ccc(CN4CCN(C)CC4)cc3)cn(C3CCC(O)CC3)c2n1.Cl` (centres undefined) (library stock concentration (final ~1000-fold dilution): 10 mM), for which the “NF-kB SEAP reporter activity” value came out at 0.236 in the test on RAW-Dual [3] (agonist: LPS (TLR4) 0.1 ug/mL), 0.351 in the test with RAW-Dual [3] (setting [6]), 0.128 with RAW-Dual [3] (setting [7]) and 0.192 in the test on RAW-Dual [3] (setting [8]).

Regarding `CCCCNc1ncc2c(-c3ccc(CN4CCN(C)CC4)cc3)cn(C3CCC(O)CC3)c2n1.Cl` (centres undefined), the “NF-kB SEAP reporter activity” value in the test on RAW-Dual [1] (setting [9]) was 0.547; with RAW-Dual [1] (setting [10]), 0.322.

Regarding `CN(C)C(=O)Nc1cccc(-c2ccc(N(C)C)cc2)c1` (library stock concentration (final ~1000-fold dilution): 10 mM), the “NF-kB SEAP reporter activity” value in the test with RAW-Dual [2] (agonist: LPS (TLR4) 0.1 ug/mL) is 1.52; in the test on RAW-Dual [2] (setting [6]), 1.08; in the test with RAW-Dual [2] (setting [7]), 0.914; in the test on RAW-Dual [2] (setting [8]), 1.01.

For the compound `CCn1cc(-c2ccnc3[nH]c(-c4cccc(CN(C)C)c4)cc23)c(-c2ccc(NC(=O)N(C)C)cc2)n1` (library stock concentration (final ~1000-fold dilution): 10 mM), the “NF-kB SEAP reporter activity” value was determined as 6.43 in the test with RAW-Dual [2] (agonist: LPS (TLR4) 0.1 ug/mL), 0.432 in the test on RAW-Dual [2] (setting [6]), 1.83 in the test on RAW-Dual [2] (setting [7]) and 3.76 with RAW-Dual [2] (setting [8]).

As for `CN(C)C(=O)Nc1cccc(-c2ccc(N(C)C)cc2)c1`, the “NF-kB SEAP reporter activity” value was determined as 0.998 in the test with RAW-Dual [1] (setting [4]) and 0.985 with RAW-Dual [1] (setting [5]).

For `CCn1cc(-c2ccnc3[nH]c(-c4cccc(CN(C)C)c4)cc23)c(-c2ccc(NC(=O)N(C)C)cc2)n1`, the “NF-kB SEAP reporter activity” value with RAW-Dual [1] (setting [4]) is 3.13; in the test with RAW-Dual [1] (setting [5]), 2.67.

On to `CS(=O)(=O)O.O=C(Nc1cccc(Cl)c1)Nc1ncc(CCNc2ncnc3ccsc23)s1` (library stock concentration (final ~1000-fold dilution): 10 mM), for which the “NF-kB SEAP reporter activity” value with RAW-Dual [3] (agonist: LPS (TLR4) 0.1 ug/mL) came out at 1; with RAW-Dual [3] (setting [6]) it was 0.54; with RAW-Dual [3] (setting [7]), 0.153; in the test with RAW-Dual [3] (setting [8]) it was 0.292.

Consider `CS(=O)(=O)O.O=C(Nc1cccc(Cl)c1)Nc1ncc(CCNc2ncnc3ccsc23)s1`, for which the “NF-kB SEAP reporter activity” value with RAW-Dual [1] (setting [9]) came out at 0.503; in the test on RAW-Dual [1] (setting [10]), 0.512.

Turning to `CCCCCCOc1cc(C)c(O)c(C)c1C` (library stock concentration (final ~1000-fold dilution): 10 mM), the “NF-kB SEAP reporter activity” value with RAW-Dual [3] (agonist: LPS (TLR4) 0.1 ug/mL) was 0.406; in the test on RAW-Dual [3] (setting [6]), 0.234; in the test on RAW-Dual [3] (setting [7]), 0.154; with RAW-Dual [3] (setting [8]), 0.209.

With `CCCCCCOc1cc(C)c(O)c(C)c1C`, the figures for the “NF-kB SEAP reporter activity” value in the test with RAW-Dual [1] (setting [9]) and in the test on RAW-Dual [1] (setting [10]) were 0.313 and 1.36, respectively.

In the case of `c1cc(-c2cnn3cc(-c4ccc(OCCN5CCCCC5)cc4)cnc23)ccn1`, the “NF-kB SEAP reporter activity” value in the test on RAW-Dual [1] (library stock concentration (final ~1000-fold dilution): 2 mM, cytotoxicity flag (confluency mask): not cytotoxic, agonist: Imiquimod (TLR7) […]) is 0.841; with RAW-Dual [1] (library stock concentration (final ~1000-fold dilution): 2 mM, cytotoxicity flag (confluency mask): not cytotoxic, agonist: MPLA (TLR4) […]) it was 1.08.

Consider `Cl.Cl.c1cc(-c2cnn3cc(-c4ccc(OCCN5CCCCC5)cc4)cnc23)ccn1` (library stock concentration (final ~1000-fold dilution): 10 mM water), for which the “NF-kB SEAP reporter activity” value came out at 1.69 with RAW-Dual [2] (agonist: LPS (TLR4) 0.1 ug/mL), 0.252 with RAW-Dual [2] (setting [6]), 1.44 in the test with RAW-Dual [2] (setting [7]) and 1.92 with RAW-Dual [2] (setting [8]).

`Cl.Cl.c1cc(-c2cnn3cc(-c4ccc(OCCN5CCCCC5)cc4)cnc23)ccn1`: the “NF-kB SEAP reporter activity” value was 0.944 with RAW-Dual [1] (library stock concentration (final ~1000-fold dilution): 10 mM water, cytotoxicity flag (confluency mask): not cytotoxic, agonist: Imiquimod (TLR7) […]) and 1.2 in the test with RAW-Dual [1] (setting [11]).

As for `c1cc(-c2cnn3cc(-c4ccc(OCCN5CCCCC5)cc4)cnc23)ccn1` (library stock concentration (final ~1000-fold dilution): 2 mM), the “NF-kB SEAP reporter activity” value amounted to 1.38 in the test on RAW-Dual [2] (agonist: LPS (TLR4) 0.1 ug/mL), 0.365 in the test on RAW-Dual [2] (setting [6]), 1.32 with RAW-Dual [2] (setting [7]) and 1.28 in the test on RAW-Dual [2] (setting [8]).

For the compound `O=C(NC(C1CC1)C(F)(F)F)c1cc(-c2cnn3cc(-c4ccc(F)cc4)cnc23)cs1` (centres undefined) (library stock concentration (final ~1000-fold dilution): 10 mM), the “NF-kB SEAP reporter activity” value in the test with RAW-Dual [2] (agonist: LPS (TLR4) 0.1 ug/mL) was 2.68; with RAW-Dual [2] (setting [6]), 1.73; in the test on RAW-Dual [2] (setting [7]), 2.46; in the test on RAW-Dual [2] (setting [8]), 3.14.

Take `O=C(NC(C1CC1)C(F)(F)F)c1cc(-c2cnn3cc(-c4ccc(F)cc4)cnc23)cs1` (centres undefined): the “NF-kB SEAP reporter activity” value with RAW-Dual [1] (setting [4]) is 1.28; with RAW-Dual [1] (setting [5]), 1.98.

Take `CCC(=C(c1ccccc1)c1ccc(OCCN(C)C)cc1)c1ccccc1`: the “NF-kB SEAP reporter activity” value with RAW-Dual [1] (setting [9]) was 1.53; in the test on RAW-Dual [1] (setting [10]), 1.52.

In the case of `CCC(=C(c1ccccc1)c1ccc(OCCN(C)C)cc1)c1ccccc1` (library stock concentration (final ~1000-fold dilution): 10 mM), the “NF-kB SEAP reporter activity” value was found to be 0.687 in the test on RAW-Dual [3] (agonist: LPS (TLR4) 0.1 ug/mL), 0.447 in the test with RAW-Dual [3] (setting [6]), 0.398 with RAW-Dual [3] (setting [7]) and 0.525 with RAW-Dual [3] (setting [8]).

Consider `Cc1ccccc1C(OCCN(C)C)c1ccccc1.Cl` (centres undefined), for which the results for the “NF-kB SEAP reporter activity” value with RAW-Dual [1] (setting [4]) and in the test with RAW-Dual [1] (setting [5]) were 1.38 and 1.13, respectively.

For the origin of these results see the supplement of paper PMC10037445.
